Screening results deposited in PubChem BioAssay by National Center for Advancing Translational Sciences (NCATS).
ALDH1A1 inh – ALDH1A1 (human) enzyme inhibition. Purified ALDH1A1, NADH fluorescence, propionaldehyde substrate. P00352. AID 1030. 220,000 tested, 7.3% active. Potency, µM (highest dose often 75.3 µM), actives largely listed as inhibitors; active = well fitted inhibition curve with a large enough effect, not every such curve was filed as active; inconclusive = small, poorly fitted or top-dose-only effect, or another doubt; inactive = no such curve, though single readings can be large or run the other way
IMPase inh – membrane-permeable compound that blocks inositol monophosphatase | P97697 | CHO-M1 cells, IP1 accumulation, HTRF TR-FRET ratio | inhibition (IP1 accumulation), % at 46.1 µM | 120,000 tested, under 10 active; active = well fitted curve in the direction sought with a large enough effect in the signal ratio, not every such curve was filed as active; inconclusive = small, poorly fitted or top-dose-only effect, or a change in a side signal; inactive = no such curve, though single readings can be large or run the other way; the % refers to the signal ratio;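 also: cells stimulated with carbachol in lithium chloride buffer; higher means more IMPase inhibition seen as more IP1 and lower FRET ratio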
Target sequence (P97697 whole entry, looked up): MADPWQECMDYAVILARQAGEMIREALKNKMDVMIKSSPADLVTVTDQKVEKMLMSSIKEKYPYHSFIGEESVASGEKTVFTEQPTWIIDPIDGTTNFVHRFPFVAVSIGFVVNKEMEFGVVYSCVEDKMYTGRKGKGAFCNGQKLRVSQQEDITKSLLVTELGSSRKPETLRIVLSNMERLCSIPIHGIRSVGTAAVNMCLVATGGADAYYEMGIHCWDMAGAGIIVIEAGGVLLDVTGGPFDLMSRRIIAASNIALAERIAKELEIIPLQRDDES
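Seeded CHO-M1 cells were dosed with compound at up to 46 uM, stimulated with carbachol for 30 min, then lysed in IP-One detection reagents. Higher IP1 lowers the TR-FRET signal.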
PNC inhibitor – inhibitors of perinucleolar compartment assembly. PC3M PTB-GFP, PNC prevalence imaging, 16 h; stronger effect = lower value. activity change (PNC), negative = inhibition, % at 10 µM. 140,000 tested, 3.1% active;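 active = readout at or below -70, meaning at least 70% loss of cells showing the perinucleolar compartment, a nuclear body marking cancer cells; inconclusive = readout between -30 and a set limit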
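Read-out is percentage of cells bearing a perinucleolar compartment, from automated 20x imaging of fixed, Hoechst-stained PC3M PTB-GFP cells. Cells were seeded 4 h, then exposed 16 h to compound (23 nl of library stock) in duplicate plates.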
HPGD inh – blocks human HPGD enzyme activity; purified HPGD, NADH fluorescence kinetic, PGE2 substrate; 150,000 tested, 4.3% active; Potency, µM, usual class: inhibitors; active = well fitted inhibition curve with a large enough effect, not every such curve was filed as active; inconclusive = small, poorly fitted or top-dose-only effect, or another doubt; inactive = no such curve, though single readings can be large or run the other way
Target sequence (P15428 whole entry, looked up): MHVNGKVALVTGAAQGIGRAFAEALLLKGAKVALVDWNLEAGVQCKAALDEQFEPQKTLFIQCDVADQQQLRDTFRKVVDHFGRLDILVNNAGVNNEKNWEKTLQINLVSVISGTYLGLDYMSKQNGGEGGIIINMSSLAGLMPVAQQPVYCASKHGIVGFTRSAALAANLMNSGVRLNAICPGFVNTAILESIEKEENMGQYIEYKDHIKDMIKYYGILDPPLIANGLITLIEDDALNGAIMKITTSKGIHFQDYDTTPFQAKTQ
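20 nM HPGD preincubated 15 min at room temperature with compound in 50 mM Tris-HCl pH 8, 0.01% Tween 20. Started with 1 mM NAD+ and 30 uM prostaglandin E2; NADH fluorescence (360/450 nm) read 5 times over 30-s intervals, last minus first.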
12-hLO inh – blocks human 12-lipoxygenase activity. P18054. AID 1452. purified 12-hLO, xylenol orange hydroperoxide absorbance. 150,000 tested, 0.12% active. Potency, µM (series often up to 57.1 µM), most hits filed as inhibitors; also: nearly all actives have a fitted effect of over 55% in size
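Hydroperoxide output read as Fe(III)-xylenol orange absorbance, 573-to-405 nm ratio, after 30 min reaction with 40 uM arachidonic acid. Enzyme: 150 nM purified human 12hLO, 15 min compound preincubation; 25 mM Hepes pH 7.0, room temperature.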
IMPase Li cell – IMPase inhibition in cells with lithium potentiation | Potency, µM (top dose mostly 59.4 µM), actives largely listed as inhibitors | CHO-M1 cells, IP1 TR-FRET (IP-One), carbachol + lithium | 210,000 tested, 0.35% active;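 also: IP1 builds up when IMPase is blocked and the TR-FRET signal falls; nearly all actives have a fitted effect of over 50% in size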
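CHO cells stably expressing M1 receptor (2000/well) were cultured 16–30 h, then exposed to compounds with a small lithium addition for 30 min at 37C. IP1 was measured by TR-FRET competition; AC50 from Hill fits.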
Hits are given with their value; – = inactive; ? = inconclusive; · = no result shown; [ ] = remark or other dose. Rows were chosen to be rich in hits. Some 11% of all compounds tested hit in one or more screens of this group. Unless noted, calls follow the shape of the dose curve; as a rule, active = well fitted curve in the direction sought with a large enough effect; inconclusive = small, poorly fitted or top-dose-only effect, or another doubt; inactive = no such curve, though single readings can be large; an effect the other way counts as inactive or inconclusive.

SMILES	ALDH1A1 inh	IMPase inh	PNC inhibitor	HPGD inh	12-hLO inh	IMPase Li cell
COc1ccc(NC(=O)CSc2ccccc2)cc1S(=O)(=O)N1CCCCC1	–	·	-81	–	–	–
Cc1ccc(S(=O)(=O)NCCc2ccc(S(N)(=O)=O)cc2)cc1	25µM	–	?	–	–	–
N#Cc1ccc(NCC(=O)Nc2ccc3c(c2)OCCO3)cc1	12.6µM	·	·	·	·	–
CC(=O)C1C(=O)c2c(cccc2[N+](=O)[O-])C1=Nc1ccc(S(N)(=O)=O)cc1 (stereo not given)	22µM	·	·	·	·	–
O=C(NCc1ccco1)c1cccc2c1C(=O)N(C1CCCCC1)C2	–	–	-100	–	–	–
CC(C)OC(=O)c1cc(-c2ccc(C=O)o2)ccc1Cl	8.91µM	·	?	–	–	–
CN(C)c1ccc(-c2nc(N(C)Cc3ccco3)c3ccccc3n2)cc1	?	·	·	?	–	–
O=C(NCc1cccnc1)c1ccc(NC(=O)c2ccco2)cc1	–	–	–	–	–	–
C=C1CSc2nc(=O)c3c4c(sc3n21)CCCC4	–	–	–	14µM	–	–
CCN1C(=O)/C(=C/c2ccc(C)o2)N(C)C1=S	1.6µM	–	?	?	–	–
CN(C)CCc1c[nH]c2ccc(CC3COC(=O)N3)cc12 (stereo not given)	–	·	·	–	–	–
COc1ccc(N(C)C(=O)c2cn(C3CCCCC3)c(=O)c3c2c2ccccc2n3C)cc1	·	–	·	·	·	·
CC(=O)c1cccc(NC(=O)COC(=O)c2ccc3c(c2)OCCO3)c1	–	·	·	·	·	–
CCCC1(C(=O)OC)C=C2C(=C(c3ccccc3)C(=O)C2C)CN1 (stereo not given)	?	·	·	–	–	–
Cn1cccc1C(=O)N1CCC2(CCN(Cc3nccs3)CC2)CC1	–	·	·	–	–	–
COC(=O)CSC1=C(C#N)C(=O)NC(c2ccccc2)S1 (stereo not given)	24µM	–	–	–	?	–
C=CCn1c(CCn2c3ccccc3c3ccccc32)n[nH]c1=S	?	·	–	?	–	–
COc1ccc(-n2cccc2/C=C/[N+](=O)[O-])cc1	?	·	–	35.5µM	–	–
CC(Sc1nc(N2CCCCC2)c2c(c1C#N)CCCC2)C(=O)O (stereo not given)	–	–	-117	–	–	–
Cc1ccc(NC(=O)c2c([N+](=O)[O-])c(C(C)(C)C)nn2C)c(C)c1	–	·	?	–	–	–
Cc1ccccc1Cc1c(C)nc2c(C(=O)NCc3ccc4c(c3)OCO4)cnn2c1C	?	–	?	?	–	–
COc1ccc(CCCc2n[nH]c(=S)o2)cc1C	8.91µM	·	·	·	·	–
CCN(CC)c1ccc(C=N/C(C#N)=C(\N)C#N)cc1	11µM	?	–	–	–	–
COCCNC(=O)c1cc(-c2ccccc2OC)on1	?	–	–	?	–	–
Cc1ccsc1C(=O)Nc1ccc(F)c([N+](=O)[O-])c1	–	·	-81	–	–	–
SMILES	ALDH1A1 inh	IMPase inh	PNC inhibitor	HPGD inh	12-hLO inh	IMPase Li cell
Cc1ccc(CN=Cc2[nH]c3ccc(Br)c(Cl)c3c2O)cc1	0.398µM	–	–	28.2µM	?	8.91µM
COc1cc2c(cc1OC)CN(Cc1ccc(C)s1)CC2	28µM	–	–	–	–	–
Cc1cccc(N/C=C(\[N+](=O)[O-])S(=O)(=O)c2ccccc2)c1C	25µM	·	·	·	·	–
C=C1CCC(O)C/C1=C\C=C1/CCCC2(C)C1CCC2C(C)/C=C/C(C)C(C)C (stereo not given)	–	–	·	–	–	–
O=C(CCN1CCN(CCO)CC1)Nc1ccc(C2CCCC2)cc1	?	·	·	·	·	–
COc1ccc(NC(=O)C2C(c3ccccc3)C2(Cl)Cl)cc1 (stereo not given)	–	·	·	·	·	·
CC(C)C(=O)Nc1cccc(C(=O)Nc2nnc(C(C)(C)C)s2)c1	–	–	–	–	–	–
Cc1ccc2nc(NC(=O)COC(=O)CSc3nc(C)cc(C)n3)sc2c1	12.6µM	–	–	?	–	–
COc1ccc([N+](=O)[O-])cc1NC(=S)Nc1ccccc1	?	–	–	–	–	–
CCc1ccc(Oc2c(C(F)(F)F)oc3c(CN4CCCC(C)C4)c(O)ccc3c2=O)cc1 (stereo not given)	·	–	·	·	·	·
COc1ccc(OC2C=CC(c3ccccc3)OC2CO)c(C(C)=O)c1 (stereo not given)	–[13.5 µM]	·	·	·	·	·
S=C1NNC2(NN1)C1CC3CC(C1)CC2C3	–	–	-100	–	–	–
CCN1C(=O)c2ccccc2S(=O)c2ccc(C(=O)NC3CC3)cc21 (stereo not given)	–	–	–	–	–	–
CC(/C=N/n1c(-c2cc(C)[nH]n2)n[nH]c1=S)=C\c1ccccc1	–	·	–	10µM	–	–
Cc1cc(C(=O)CSc2nnnn2-c2ccc(O)cc2)c(C)n1Cc1ccc2c(c1)OCO2	–	–	–	–	–	–
O=C(CCC1N=C2c3ccccc3N=C(SCc3ccccc3Cl)N2C1=O)N1CCN(c2ccccc2)CC1 (stereo not given)	·	–	·	·	·	·
CCn1c(C)nc2cc(C(=O)n3cc(C(=O)c4ccccc4O)cn3)ccc21	–	–	?	·	–	·
CCOC(=O)C1=C(C)NC(=S)NC1c1cc(C)sc1C (stereo not given)	40µM	·	·	·	·	–
COCCN(C(=O)CNC(=O)c1cccs1)C(C(=O)NC1CCCCC1)c1ccco1 (stereo not given)	–	–	–	–	–	–
CCOC(=O)c1ccc(NC(=O)CSc2nnc(CNc3ccc(OC)cc3)n2C)cc1	13µM	–	–	–	–	–
Cc1nc(N2CCCCC2)sc1C(=O)c1ccc(Cl)c([N+](=O)[O-])c1	7.9µM	·	·	·	·	–
O=C(CCl)Nc1ccc(N2CCCCCC2)cc1	2.2µM	·	·	·	·	–
Cc1c2oc3c(C)ccc(C(=O)N[C@@H]4C(=O)N[C@H](C(C)C)C(=O)N5CCC[C@H]5C(=O)N(C)CC(=O)N(C)[C@@H](C(C)C)C(=O)O[C@@H]4C)c3nc-2c(C(=O)N[C@@H]2C(=O)N[C@H](C(C)C)C(=O)N3CCC[C@H]3C(=O)N(C)CC(=O)N(C)[C@@H](C(C)C)C(=O)O[C@@H]2C)c(N)c1=O	?	·	·	–	–[0.00818 µM]	–
COC(=O)CN1C(=O)C(O)(CC(=O)c2ccc(C)o2)c2ccccc21 (stereo not given)	7.9µM	–	–	–	–	–
O=C(c1ccccc1)N(Cc1ccc(F)cc1)C1CCS(=O)(=O)C1 (stereo not given)	?	–	?	–	–	–
SMILES	ALDH1A1 inh	IMPase inh	PNC inhibitor	HPGD inh	12-hLO inh	IMPase Li cell
Cc1cc(-c2ccccc2)n(-c2cc(N/N=C/c3ccccc3O)ncn2)n1	–	·	-90.6	–	–	–
N#C/C(=C\c1ccc(O)c(O)c1)C(=O)NCCCCc1ccccc1	?	–	·	8.9µM	?	–
COc1ccc(NC(=O)CSc2nnc(-c3ccccc3)n2N)cc1	–	–	-100	–	–	–
CCNC(=O)COC(=O)C1CCC(=O)N(c2ccc(OC)cc2)C1c1ccc(OC)cc1 (stereo not given)	8.91µM	–	–	–	–	–
CCN(CC)C(=O)c1cc(-c2ccccc2OC)on1	14µM	–	–	?	–	–
Cc1cc(NC(=O)CSc2nc(-c3cccs3)cc(C(F)(F)F)n2)no1	?	–	-97	–	–	–
